# Test results published in the supplement of paper PMC8728848.
# This excerpt belongs to a sample that is enriched for the strongest signals.
# B1: AAL (Agrocybe aegerita), Q6WY08 (protein)
# chain: MQGVNIYNISAGTSVDLAAPVTTGDIVTFFSSALNLNAGAGNPNNTTLNLFAENGAYLLHIAHRLQENVIIFNSRQPDGPWLVEQRVSDVANQFAGIDGKAMVTVFDHGDKYQVVINEKTVIQYTKQISGLTLSLSYNATEETSIFSTVVEAVTYTGLALEHHHHHH
# How the values were obtained:
# Experiment in all cases: glycan array binding signal (z-score within array); higher = stronger binding
# Settings in all cases: glycan notation: IUPAC condensed, linker removed; mutation: F63H
# Fuc(a1-2)Gal(b1-3)GalNAc = molecular target: Fuc(a1-2)Gal(b1-3)GalNAc
# Procedure, shortened: (§1)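 The binding signal is a Z-score computed within each array. Data were drawn from 3228 arrays in the Consortium for Functional Glycomics database, restricted to those with a known protein sequence. Scores were averaged over arrays of the same protein sequence at different concentrations or buffers, and over linkers, and negative values can be taken as non-binding.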
# [1] = molecular target: Fuc(a1-2)Gal(b1-3)GalNAc(b1-3)Gal(a1-4)Gal(b1-4)Glc
# Procedure, shortened: as §1
# [2] = molecular target: Fuc(a1-2)Gal(b1-3)GlcNAc(b1-3)Gal(b1-4)Glc
# Procedure, shortened: as §1
# [3] = molecular target: Fuc(a1-2)Gal(b1-3)GlcNAc(b1-3)[Neu5Ac(a2-6)Gal(b1-4)GlcNAc(b1-6)]Gal(b1-4)Glc
# Procedure, shortened: as §1
# [4] = molecular target: Fuc(a1-2)Gal(b1-4)GlcNAc(b1-3)Gal(b1-4)GlcNAc(b1-3)Gal(b1-4)GlcNAc
# Procedure, shortened: as §1
# [5] = molecular target: Fuc(a1-2)[GalNAc(b1-3)]Gal
# Procedure, shortened: as §1
# Fuc(a1-3)GlcNAc = molecular target: Fuc(a1-3)GlcNAc
# Procedure, shortened: as §1
# [6] = molecular target: Fuc(a1-3)[GalNAc(b1-4)]GlcNAc6S
# Procedure, shortened: as §1
# Gal(a1-3)Gal = molecular target: Gal(a1-3)Gal
# Procedure, shortened: as §1
# Gal(a1-3)Gal(b1-4)GlcNAc = molecular target: Gal(a1-3)Gal(b1-4)GlcNAc
# Procedure, shortened: as §1
# [7] = molecular target: Gal(a1-3)Gal(b1-4)GlcNAc(b1-6)GalNAc
# Procedure, shortened: as §1
# [8] = molecular target: Gal(a1-4)Gal(b1-4)GlcNAc(b1-2)Man(a1-3)[Gal(a1-4)Gal(b1-4)GlcNAc(b1-2)Man(a1-6)]Man(b1-4)GlcNAc(b1-4)GlcNAc
# Procedure, shortened: as §1
# Gal(b1-3)Gal(b1-4)GlcNAc = molecular target: Gal(b1-3)Gal(b1-4)GlcNAc
# Procedure, shortened: as §1
# Gal(b1-3)GalNAc = molecular target: Gal(b1-3)GalNAc
# Procedure, shortened: as §1
# [9] = molecular target: Gal(b1-3)GalNAc(a1-3)[Fuc(a1-2)]Gal(b1-4)Glc
# Procedure, shortened: as §1
# [10] = molecular target: Gal(b1-3)GalNAc(a1-3)[Fuc(a1-2)]Gal(b1-4)GlcNAc
# Procedure, shortened: as §1
# [11] = molecular target: Gal(b1-3)GalNAc(b1-4)Gal(b1-4)Glc
# Procedure, shortened: as §1
# [12] = molecular target: Gal(b1-3)GlcNAc(a1-3)Gal(b1-4)GlcNAc
# Procedure, shortened: as §1
# [13] = molecular target: Gal(b1-3)GlcNAc(b1-3)Gal(b1-4)GlcNAc(b1-3)Gal(b1-4)GlcNAc(b1-2)[Gal(b1-3)GlcNAc(b1-3)Gal(b1-4)GlcNAc(b1-3)Gal(b1-4)GlcNAc(b1-6)]Man(a1-6)[Gal(b1-3)GlcNAc(b1-3)Gal(b1-4)GlcNAc(b1-3)Gal(b1-4)GlcNAc(b1-2)Man(a1-3)]Man(b1-4)GlcNAc(b1-4)[Fuc(a1-6)]GlcNAc
# Procedure, shortened: as §1
# [14] = molecular target: Gal(b1-3)GlcNAc(b1-6)GalNAc
# Procedure, shortened: as §1
# [15] = molecular target: Gal(b1-4)GlcNAc(b1-2)Man(a1-3)[Gal(b1-4)GlcNAc(b1-2)Man(a1-6)][Gal(b1-4)GlcNAc(b1-4)]Man(b1-4)GlcNAc(b1-4)[Fuc(a1-6)]GlcNAc
# Procedure, shortened: as §1
# [16] = molecular target: Gal(b1-4)GlcNAc(b1-2)Man(a1-6)[GlcNAc(b1-2)Man(a1-3)]Man(b1-4)GlcNAc(b1-4)GlcNAc
# Procedure, shortened: as §1
# [17] = molecular target: Gal(b1-4)GlcNAc(b1-2)[Gal(b1-4)GlcNAc(b1-6)]Man(a1-6)[GlcNAc(b1-4)][Gal(b1-4)GlcNAc(b1-2)Man(a1-3)]Man(b1-4)GlcNAc(b1-4)GlcNAc
# Procedure, shortened: as §1
# [18] = molecular target: Gal(b1-4)GlcNAc(b1-2)[Gal(b1-4)GlcNAc(b1-6)]Man(a1-6)[GlcNAc(b1-4)][Gal(b1-4)GlcNAc(b1-2)[Gal(b1-4)GlcNAc(b1-4)]Man(a1-3)]Man(b1-4)GlcNAc(b1-4)[Fuc(a1-6)]GlcNAc
# Procedure, shortened: as §1
# [19] = molecular target: Gal(b1-4)GlcNAc(b1-3)Gal(b1-4)GlcNAc(b1-3)Gal(b1-4)GlcNAc(b1-2)Man(a1-3)[Gal(b1-4)GlcNAc(b1-3)Gal(b1-4)GlcNAc(b1-3)Gal(b1-4)GlcNAc(b1-2)Man(a1-6)]Man(b1-4)GlcNAc(b1-4)[Fuc(a1-6)]GlcNAc
# Procedure, shortened: as §1
# [20] = molecular target: Gal(b1-4)GlcNAc(b1-3)Gal(b1-4)GlcNAc(b1-3)Gal(b1-4)GlcNAc(b1-3)Gal(b1-4)GlcNAc(b1-3)Gal(b1-4)GlcNAc(b1-2)Man(a1-3)[Gal(b1-4)GlcNAc(b1-3)Gal(b1-4)GlcNAc(b1-3)Gal(b1-4)GlcNAc(b1-3)Gal(b1-4)GlcNAc(b1-3)Gal(b1-4)GlcNAc(b1-2)Man(a1-6)]Man(b1-4)GlcNAc(b1-4)[Fuc(a1-6)]GlcNAc
# Procedure, shortened: as §1
# [21] = molecular target: Gal(b1-4)GlcNAc(b1-3)Gal(b1-4)GlcNAc(b1-3)Gal(b1-4)GlcNAc(b1-3)Gal(b1-4)GlcNAc(b1-3)Gal(b1-4)GlcNAc(b1-3)Gal(b1-4)GlcNAc(b1-2)Man(a1-3)[Gal(b1-4)GlcNAc(b1-3)Gal(b1-4)GlcNAc(b1-3)Gal(b1-4)GlcNAc(b1-3)Gal(b1-4)GlcNAc(b1-3)Gal(b1-4)GlcNAc(b1-3)Gal(b1-4)GlcNAc(b1-2)Man(a1-6)]Man(b1-4)GlcNAc(b1-4)GlcNAc
# Procedure, shortened: as §1
# [22] = molecular target: Gal(b1-4)GlcNAc(b1-3)Gal(b1-4)GlcNAc(b1-3)GalNAc
# Procedure, shortened: as §1
# [23] = molecular target: Gal(b1-4)GlcNAc(b1-3)Gal(b1-4)GlcNAc(b1-3)[Gal(b1-4)GlcNAc(b1-3)Gal(b1-4)GlcNAc(b1-6)]GalNAc
# Procedure, shortened: as §1
# [24] = molecular target: Gal(b1-4)GlcNAc(b1-3)GalNAc
# Procedure, shortened: as §1
# Gal(b1-6)Gal = molecular target: Gal(b1-6)Gal
# Procedure, shortened: as §1
# Gal3S(b1-3)GlcNAc = molecular target: Gal3S(b1-3)GlcNAc
# Procedure, shortened: as §1
binder,measurement,setting,value
B1,glycan array binding signal (z-score),Fuc(a1-2)Gal(b1-3)GalNAc,-0.198
same,glycan array binding signal (z-score),[1],-0.075
same,glycan array binding signal (z-score),[2],-0.394
same,glycan array binding signal (z-score),[3],0.013
same,glycan array binding signal (z-score),[4],-0.151
same,glycan array binding signal (z-score),[5],-0.544
same,glycan array binding signal (z-score),Fuc(a1-3)GlcNAc,-0.394
same,glycan array binding signal (z-score),[6],-0.005
same,glycan array binding signal (z-score),Gal(a1-3)Gal,-0.04
same,glycan array binding signal (z-score),Gal(a1-3)Gal(b1-4)GlcNAc,-0.342
same,glycan array binding signal (z-score),[7],-0.072
same,glycan array binding signal (z-score),[8],0.969
same,glycan array binding signal (z-score),Gal(b1-3)Gal(b1-4)GlcNAc,-0.287
same,glycan array binding signal (z-score),Gal(b1-3)GalNAc,-0.177
same,glycan array binding signal (z-score),[9],-0.298
same,glycan array binding signal (z-score),[10],-0.341
same,glycan array binding signal (z-score),[11],-0.435
same,glycan array binding signal (z-score),[12],0.927
same,glycan array binding signal (z-score),[13],0.029
same,glycan array binding signal (z-score),[14],0.316
same,glycan array binding signal (z-score),[15],-0.332
same,glycan array binding signal (z-score),[16],-0.263
same,glycan array binding signal (z-score),[17],4.37
same,glycan array binding signal (z-score),[18],-0.265
same,glycan array binding signal (z-score),[19],1.22
same,glycan array binding signal (z-score),[20],-0.033
same,glycan array binding signal (z-score),[21],0.376
same,glycan array binding signal (z-score),[22],-0.163
same,glycan array binding signal (z-score),[23],0.226
same,glycan array binding signal (z-score),[24],-0.105
same,glycan array binding signal (z-score),Gal(b1-6)Gal,-0.264
same,glycan array binding signal (z-score),Gal3S(b1-3)GlcNAc,-0.185
